From the supplement of paper PMC10849652
About 8,800 targets were measured; listed, in parts, are those with a hit and a random draw of the rest. About 0.5% of all pairs of compound and target were hits. Unmarked numbers belong to inactive results.

Tests used:
Experiment in all cases: log2 fold change, soluble protein after heating vs DMSO (PISA); higher = thermal stabilisation; K562 lysate, 10 uM; active = over 0.2 and 3.5 SD of the protein, either way, in both replicates (recomputed)
nilotinib = compound: Cc1cn(-c2cc(NC(=O)c3ccc(C)c(Nc4nccc(-c5cccnc5)n4)c3)cc(C(F)(F)F)c2)cn1 [nilotinib]
In short: (§1)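 Log-two fold change in thermal stability relative to solvent controls is reported from duplicates. For each sample, crude K562 extract from dounce-homogenised pellets in PBS pH 7.4 with 1 mM MgCl2, at 1 mg/mL protein, was treated with 10 μM compound for 30 min. Aliquots heated for 3 min across 48°C-58°C were pooled, brought to 0.5% NP-40 at 4°C and cleared at 21,000xg for 90 min. The supernatant was quantified by TMTpro 16plex LC-MS/MS with channel sums equalised.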

[1] = compound: Cc1nc(Nc2n[nH]c3c2CN(C(=O)N[C@H](CN(C)C)c2ccccc2)C3(C)C)c2sccc2n1
In short: as §1

dasatinib = compound: Cc1nc(Nc2ncc(C(=O)Nc3c(C)cccc3Cl)s2)cc(N2CCN(CCO)CC2)n1 [dasatinib]
In short: as §1

[2] = compound: Cc1ncc(-c2ccnc(Nc3ccc(S(C)(=O)=O)cc3)n2)n1C(C)C
In short: as §1

[3] = compound: Cn1cc(-c2ccc3c(c2)CCN3C(=O)Cc2cccc(C(F)(F)F)c2)c2c(N)ncnc21
In short: as §1

quisinostat = compound: Cn1cc(CNCC2CCN(c3ncc(C(=O)NO)cn3)CC2)c2ccccc21 [quisinostat]
In short: as §1

tipifarnib = compound: Cn1cncc1[C@@](N)(c1ccc(Cl)cc1)c1ccc2c(c1)c(-c1cccc(Cl)c1)cc(=O)n2C [tipifarnib]
In short: as §1

[4] = compound: NC(=O)Nc1cc(-c2cccc(F)c2)sc1C(=O)N[C@H]1CCCNC1
In short: as §1

[5] = compound: NC(=O)c1cnc(N[C@@H]2CCCC[C@@H]2N)nc1Nc1cccc(-n2nccn2)c1
In short: as §1

[6] = compound: NC1(c2ccc(-c3nc4ccn5c(=O)[nH]nc5c4cc3-c3ccccc3)cc2)CCC1
In short: as §1

Sequence of UniProt O60645 (O60645 whole entry, looked up): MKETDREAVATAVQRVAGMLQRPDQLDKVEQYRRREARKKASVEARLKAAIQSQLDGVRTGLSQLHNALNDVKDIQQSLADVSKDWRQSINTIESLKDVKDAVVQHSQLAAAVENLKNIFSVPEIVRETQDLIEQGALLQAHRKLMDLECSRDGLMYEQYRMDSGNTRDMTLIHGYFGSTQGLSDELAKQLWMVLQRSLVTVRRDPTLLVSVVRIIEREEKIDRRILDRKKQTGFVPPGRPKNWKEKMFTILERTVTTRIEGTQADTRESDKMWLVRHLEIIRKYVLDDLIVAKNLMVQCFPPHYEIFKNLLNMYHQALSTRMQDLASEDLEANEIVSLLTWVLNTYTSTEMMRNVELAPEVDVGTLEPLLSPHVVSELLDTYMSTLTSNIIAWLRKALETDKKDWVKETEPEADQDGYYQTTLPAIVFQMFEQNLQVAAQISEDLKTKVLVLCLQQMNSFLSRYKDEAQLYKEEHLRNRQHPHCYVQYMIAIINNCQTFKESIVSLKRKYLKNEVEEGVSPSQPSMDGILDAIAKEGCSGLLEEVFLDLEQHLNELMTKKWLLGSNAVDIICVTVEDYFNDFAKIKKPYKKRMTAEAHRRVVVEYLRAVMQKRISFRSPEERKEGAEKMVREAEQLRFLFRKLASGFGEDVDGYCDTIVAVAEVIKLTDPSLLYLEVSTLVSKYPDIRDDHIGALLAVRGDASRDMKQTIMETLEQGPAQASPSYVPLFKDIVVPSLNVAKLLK
Sequence of UniProt Q9NWS6 (Q9NWS6 whole entry, looked up): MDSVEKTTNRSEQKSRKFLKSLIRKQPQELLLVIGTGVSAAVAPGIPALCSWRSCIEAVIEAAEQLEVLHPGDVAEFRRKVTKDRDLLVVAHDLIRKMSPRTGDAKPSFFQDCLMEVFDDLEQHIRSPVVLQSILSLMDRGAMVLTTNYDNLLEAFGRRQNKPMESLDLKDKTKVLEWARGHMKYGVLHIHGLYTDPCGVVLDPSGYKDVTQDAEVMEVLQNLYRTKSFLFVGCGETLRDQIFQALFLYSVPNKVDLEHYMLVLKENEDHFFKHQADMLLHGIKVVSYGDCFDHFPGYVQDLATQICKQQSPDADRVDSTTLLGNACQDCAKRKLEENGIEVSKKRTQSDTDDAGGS
Sequence of UniProt O75071 (O75071 whole entry, looked up): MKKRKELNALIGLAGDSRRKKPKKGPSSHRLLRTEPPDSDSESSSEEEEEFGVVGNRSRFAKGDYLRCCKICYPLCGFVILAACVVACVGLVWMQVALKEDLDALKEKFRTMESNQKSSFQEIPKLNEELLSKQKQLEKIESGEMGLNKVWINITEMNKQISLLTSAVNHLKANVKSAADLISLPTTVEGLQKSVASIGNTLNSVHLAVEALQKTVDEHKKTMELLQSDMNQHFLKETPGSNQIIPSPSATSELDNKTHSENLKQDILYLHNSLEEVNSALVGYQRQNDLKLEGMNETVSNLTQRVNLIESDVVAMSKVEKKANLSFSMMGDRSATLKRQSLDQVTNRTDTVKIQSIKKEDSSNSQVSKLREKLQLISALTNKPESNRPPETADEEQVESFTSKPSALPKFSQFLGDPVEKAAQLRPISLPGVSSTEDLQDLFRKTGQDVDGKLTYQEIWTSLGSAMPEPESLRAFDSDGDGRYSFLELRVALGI
Sequence of UniProt Q10471 (Q10471 whole entry, looked up): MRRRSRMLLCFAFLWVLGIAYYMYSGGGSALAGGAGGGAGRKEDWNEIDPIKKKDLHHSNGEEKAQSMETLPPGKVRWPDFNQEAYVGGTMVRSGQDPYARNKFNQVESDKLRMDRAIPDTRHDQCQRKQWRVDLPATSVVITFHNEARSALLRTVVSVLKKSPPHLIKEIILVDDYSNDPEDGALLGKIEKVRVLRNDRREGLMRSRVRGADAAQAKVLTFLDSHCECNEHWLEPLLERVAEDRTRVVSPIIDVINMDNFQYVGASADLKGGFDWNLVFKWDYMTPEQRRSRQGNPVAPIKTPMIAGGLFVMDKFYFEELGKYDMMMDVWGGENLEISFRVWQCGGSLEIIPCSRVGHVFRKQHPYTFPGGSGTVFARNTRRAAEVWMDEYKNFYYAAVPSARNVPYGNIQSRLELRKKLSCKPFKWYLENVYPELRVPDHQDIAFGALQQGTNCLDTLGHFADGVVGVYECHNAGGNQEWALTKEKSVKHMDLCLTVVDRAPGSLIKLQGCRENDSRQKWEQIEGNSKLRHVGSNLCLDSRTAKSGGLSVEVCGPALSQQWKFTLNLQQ
Sequence of UniProt Q6PIJ6 (Q6PIJ6 whole entry, looked up): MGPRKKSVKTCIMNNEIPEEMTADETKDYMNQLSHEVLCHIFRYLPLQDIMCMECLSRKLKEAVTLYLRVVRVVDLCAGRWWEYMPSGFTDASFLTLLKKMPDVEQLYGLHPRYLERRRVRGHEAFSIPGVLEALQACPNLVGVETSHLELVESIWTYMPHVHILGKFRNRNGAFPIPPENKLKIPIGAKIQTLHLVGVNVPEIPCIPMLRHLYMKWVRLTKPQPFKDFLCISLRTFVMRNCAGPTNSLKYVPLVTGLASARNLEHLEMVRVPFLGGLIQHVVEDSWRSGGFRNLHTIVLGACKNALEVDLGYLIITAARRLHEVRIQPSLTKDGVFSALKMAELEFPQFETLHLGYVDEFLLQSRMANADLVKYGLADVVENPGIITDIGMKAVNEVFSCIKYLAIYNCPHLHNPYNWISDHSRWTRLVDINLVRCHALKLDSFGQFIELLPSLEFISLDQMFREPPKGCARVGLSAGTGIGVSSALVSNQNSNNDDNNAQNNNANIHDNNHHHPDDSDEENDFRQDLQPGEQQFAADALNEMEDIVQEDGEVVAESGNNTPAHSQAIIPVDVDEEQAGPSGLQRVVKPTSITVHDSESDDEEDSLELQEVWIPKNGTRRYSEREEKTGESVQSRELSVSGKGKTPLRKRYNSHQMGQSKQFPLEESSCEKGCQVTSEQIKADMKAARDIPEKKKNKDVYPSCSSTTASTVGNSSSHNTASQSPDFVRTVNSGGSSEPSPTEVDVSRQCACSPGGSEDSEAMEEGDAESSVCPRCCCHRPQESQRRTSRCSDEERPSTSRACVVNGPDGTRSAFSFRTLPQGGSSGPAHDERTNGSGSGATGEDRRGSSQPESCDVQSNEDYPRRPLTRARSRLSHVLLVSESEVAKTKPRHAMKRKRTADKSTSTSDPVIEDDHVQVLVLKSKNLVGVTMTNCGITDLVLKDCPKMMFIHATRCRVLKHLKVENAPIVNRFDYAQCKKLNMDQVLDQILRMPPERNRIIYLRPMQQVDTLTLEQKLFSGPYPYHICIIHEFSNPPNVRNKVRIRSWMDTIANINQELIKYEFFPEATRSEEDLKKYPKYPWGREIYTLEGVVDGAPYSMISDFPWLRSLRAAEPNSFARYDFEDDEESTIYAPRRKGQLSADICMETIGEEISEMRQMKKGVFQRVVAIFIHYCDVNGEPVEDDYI
Sequence of UniProt Q9GZT9 (Q9GZT9 whole entry, looked up): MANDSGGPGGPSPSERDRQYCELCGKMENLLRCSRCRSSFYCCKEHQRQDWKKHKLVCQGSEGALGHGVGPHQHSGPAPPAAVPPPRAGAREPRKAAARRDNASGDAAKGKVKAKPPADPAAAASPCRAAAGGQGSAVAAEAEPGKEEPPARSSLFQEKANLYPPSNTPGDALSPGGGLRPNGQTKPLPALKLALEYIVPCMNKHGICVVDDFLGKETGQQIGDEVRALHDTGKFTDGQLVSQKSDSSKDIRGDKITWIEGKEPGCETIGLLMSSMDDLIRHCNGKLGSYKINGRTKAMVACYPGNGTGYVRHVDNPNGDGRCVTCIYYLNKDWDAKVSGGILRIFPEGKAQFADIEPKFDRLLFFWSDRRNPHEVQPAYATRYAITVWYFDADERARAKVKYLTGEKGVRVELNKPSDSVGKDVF
Sequence of UniProt Q56P03 (Q56P03 whole entry, looked up): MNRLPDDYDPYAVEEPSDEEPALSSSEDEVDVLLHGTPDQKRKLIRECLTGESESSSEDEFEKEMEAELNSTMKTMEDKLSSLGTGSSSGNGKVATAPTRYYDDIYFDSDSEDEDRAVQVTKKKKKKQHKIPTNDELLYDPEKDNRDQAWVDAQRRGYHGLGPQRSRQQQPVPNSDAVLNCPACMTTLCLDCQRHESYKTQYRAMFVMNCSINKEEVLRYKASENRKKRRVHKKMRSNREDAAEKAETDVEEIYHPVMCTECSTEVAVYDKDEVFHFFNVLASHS
Sequence of UniProt O75616 (O75616 whole entry, looked up): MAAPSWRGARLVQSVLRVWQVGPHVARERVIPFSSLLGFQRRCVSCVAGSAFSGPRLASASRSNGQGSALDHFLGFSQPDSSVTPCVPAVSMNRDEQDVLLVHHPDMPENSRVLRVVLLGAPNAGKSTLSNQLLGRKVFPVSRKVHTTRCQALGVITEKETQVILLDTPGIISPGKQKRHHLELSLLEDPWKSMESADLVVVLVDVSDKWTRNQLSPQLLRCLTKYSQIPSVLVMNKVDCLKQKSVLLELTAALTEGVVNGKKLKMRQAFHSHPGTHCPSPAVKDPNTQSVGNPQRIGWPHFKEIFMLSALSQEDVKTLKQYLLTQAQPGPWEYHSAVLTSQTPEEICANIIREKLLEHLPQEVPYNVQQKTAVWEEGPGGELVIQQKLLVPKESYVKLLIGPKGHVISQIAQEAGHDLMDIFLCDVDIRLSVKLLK
Sequence of UniProt Q9NX74 (Q9NX74 whole entry, looked up): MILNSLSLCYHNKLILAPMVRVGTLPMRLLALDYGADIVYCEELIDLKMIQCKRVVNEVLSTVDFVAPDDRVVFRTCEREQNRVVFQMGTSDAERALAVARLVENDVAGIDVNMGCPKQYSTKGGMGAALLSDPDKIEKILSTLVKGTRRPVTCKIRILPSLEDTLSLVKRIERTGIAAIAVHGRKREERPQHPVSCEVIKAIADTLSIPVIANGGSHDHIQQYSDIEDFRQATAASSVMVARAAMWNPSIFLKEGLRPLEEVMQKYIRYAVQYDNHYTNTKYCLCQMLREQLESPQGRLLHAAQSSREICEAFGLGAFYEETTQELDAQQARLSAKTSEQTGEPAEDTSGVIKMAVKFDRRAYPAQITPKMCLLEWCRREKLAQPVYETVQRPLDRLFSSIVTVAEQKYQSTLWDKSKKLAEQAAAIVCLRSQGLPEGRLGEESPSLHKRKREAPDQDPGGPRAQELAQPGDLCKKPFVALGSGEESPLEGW

Target	log2 fold change (nilotinib)	log2 fold change [1]	log2 fold change (dasatinib)	log2 fold change [2]	log2 fold change [3]	log2 fold change (quisinostat)	log2 fold change (tipifarnib)	log2 fold change [4]	log2 fold change [5]	log2 fold change [6]
FYB1 isoform 3 (UniProt O15117)	0.042	0.004	-0.017	-0.025	0.001	-0.068	-0.012	0.034	0.005	0.021
EXOC3 (UniProt O60645)	-0.013	0.012	-0.06	0.039	0.021	-0.115	-0.018	0.063	0.005	-0.005
FAM118A (UniProt Q9NWS6)	-0.017	-0.03	-0.043	-0.003	-0.082	-0.103	0.016	0.013	0.003	-0.023
GALNT2 (UniProt Q10471)	-0.02	-0.054	0.003	0.008	0.008	0.081	-0.067	-0.004	-0.002	-0.031
ETHE1 (UniProt O95571)	0.25 (active)	-0.124	-0.037	0.095	-0.046	-0.015	-0.181	0.055	0	-0.002
FAM98A (UniProt Q8NCA5)	-0.045	0.034	-0.034	0.018	-0.022	-0.042	0.009	-0.004	-0.028	-0.014
FBXO38 (UniProt Q6PIJ6)	0.157	-0.203	-0.03	-0.125	-0.069	-0.028	-0.071	0.026	-0.031	0.012
FADS1, A0A0A0MR51	0.065	-0.078	0.04	0.02	0.079	0.004	0.069	0.008	-0.114	0.022
EP400 isoform 5 (UniProt Q96L91)	-0.05	-0.04	0.001	-0.025	-0.005	-0.014	0.04	0.012	0.019	-0.003
ERAL1 (UniProt O75616)	0	-0.001	0.01	0.003	0.018	-0.078	-0.027	0.083	-0.052	0.008
FNTB (UniProt P49356)	-0.005	0.016	0.018	-0.04	-0.022	-0.002	0.239 (active)	0.003	-0.011	-0.027
DUS2 (UniProt Q9NX74)	0.021	-0.035	0.037	0.011	-0.024	0.088	-0.019	0	0.014	-0.045
FASTKD2 (UniProt Q9NYY8)	-0.019	-0.006	-0.006	0.016	-0.026	-0.027	-0.02	0.049	0.027	0.015
GGA2 (UniProt Q9UJY4)	-0.028	-0.047	-0.043	0	0.032	-0.022	-0.003	0.066	0.043	0.001
DST (UniProt Q03001)	-0.002	-0.035	-0.023	0.045	-0.06	-0.118	0.069	0.022	0.027	-0.107
EAPP (UniProt Q56P03)	0.039	0.018	0.024	-0.095	-0.001	0.017	0.002	0.021	0.038	-0.045
FAM114A2 (UniProt Q9NRY5)	0.152	0.053	-0.028	0.031	0.002	0.02	-0.231	0	0.009	-0.071
GIGYF2 (UniProt Q6Y7W6)	0.004	-0.03	0.006	0.007	0.024	-0.011	-0.09	0.026	0.007	-0.04
EGLN1 (UniProt Q9GZT9)	0.006	0.007	-0.045	-0.066	0.03	-0.048	-0.05	0.044	0.039	0.006
ELAVL1 isoform 2 (UniProt Q15717)	-0.035	-0.014	-0.029	-0.009	0.037	-0.079	0.003	0.034	0.008	0.03
EFCAB14 (UniProt O75071)	-0.16	0.016	0.049	0.001	-0.005	-0.001	0.013	0.053	-0.005	0.013
FAM83A (UniProt Q86UY5)	-0.007	-0.069	-0.028	-0.016	-0.033	-0.088	-0.08	0.034	0.004	-0.019
EIF1 (UniProt P41567)	0.126	0.084	0.001	0.142	-0.03	0.133	0	-0.018	-0.076	-0.032
